Assay outcomes as filed in PubChem BioAssay.
In the library only some 10% were active in any assay of this set; here they are far more common.
HP1b chromo inh: blocks HP1-beta chromodomain binding to methylated histone tails; AlphaScreen HP1-beta / biotin-H3K9me3 peptide binding; P83916; 390,000 tested, 0.56% active; Potency, µM (highest dose often 114 µM), for the others: at the top dose activity change, negative = inhibition, most hits filed as inhibitors; also: nearly all actives have a fitted effect of over 70% in size
Target sequence (P83916 whole entry, looked up): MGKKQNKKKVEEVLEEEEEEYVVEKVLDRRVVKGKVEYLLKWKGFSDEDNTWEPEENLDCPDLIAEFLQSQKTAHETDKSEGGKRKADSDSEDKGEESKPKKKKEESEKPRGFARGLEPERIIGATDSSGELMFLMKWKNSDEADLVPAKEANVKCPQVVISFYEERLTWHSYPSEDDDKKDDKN
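HP1-beta protein (50 nM final) preincubated 30 min at room temperature with biotinylated H3(1-18)K9me3 peptide (50 nM) in PBS pH 7.4, 0.01% Tween-20, then compound added for 30 min. AlphaScreen streptavidin donor/nickel chelate acceptor beads (10 ug/mL final), 30 min dark, luminescence read.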
BAZ2B block: BAZ2B (human) inhibition; Q9UIF8; AlphaScreen BAZ2B-H3K14Ac peptide displacement; Potency, µM (series often up to 114 µM), for the others: at the top dose activity change, negative = inhibition, hits mostly inhibitors; 360,000 tested, 4.4% active; AID 504333; also: % is scaled to controls: 0 for no effect and ±100 for the full control effect; nearly all actives have a fitted effect of over 60% in size
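BAZ2B (50 nM) with biotin-H3(5-23)K14Ac peptide (50 nM) in PBS pH 7.4, 0.01% Tween-20, preformed 30 min, then compound 30 min at room temperature; top concentration 110uM. AlphaScreen streptavidin donor/nickel chelate acceptor beads (10 ug/mL final), 20 min dark, signal read.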
G9a block: inhibitors of human histone lysine methyltransferase G9a | Q96KQ7 | G9a H3K9 monomethylation, AlphaScreen, 2 h | Potency, µM (titrated, usually from 102 µM), for inactives: top-dose activity, negative = inhibition, most hits filed as inhibitors | 350,000 tested, 8.8% active; also: % is scaled to controls: 0 for no effect and ±100 for the full control effect; nearly all actives have a fitted effect of over 75% in size
Target sequence (Q96KQ7 913-1193 limits assumed): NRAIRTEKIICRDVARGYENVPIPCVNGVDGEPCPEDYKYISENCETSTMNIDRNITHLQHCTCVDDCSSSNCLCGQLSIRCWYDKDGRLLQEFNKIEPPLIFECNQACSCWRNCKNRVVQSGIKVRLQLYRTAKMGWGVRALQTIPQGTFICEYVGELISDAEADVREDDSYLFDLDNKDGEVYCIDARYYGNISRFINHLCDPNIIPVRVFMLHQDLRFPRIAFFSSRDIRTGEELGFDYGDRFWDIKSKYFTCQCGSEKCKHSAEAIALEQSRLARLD
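Enzyme 20 nM + cpd, 15 min RT; add b-H3K9 pep 500 nM / SAM 20 uM; 2 h RT; anti-H3K9me1 Ab 0.5 ug/mL + SA donor / anti-rabbit acceptor beads 20 ug/mL each, 10 min; AlphaScreen read.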
GLS inhibitor: blocks human kidney-isoform glutaminase activity; O94925; GLS enzymatic activity, qHTS titration; Potency, µM (highest dose often 45.5 µM), for the others: at the highest dose activity change, negative = inhibition, actives largely listed as inhibitors; 410,000 tested, 0.21% active; also: % is scaled to controls: 0 for no effect and ±100 for the full control effect
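hKGA in 45 mM KH2PO4 pH 8.2, 0.02% Tween-20 with pin-transferred compounds; 1 mM L-glutamine (stock) plus glutamate oxidase/HRP/Amplex Red coupling added. Fluorescence read initially and after 30 min at RT.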
JMJD2A Tudor inh: blocks the human JMJD2A Tudor domain. O75164. AlphaScreen JMJD2A-Tudor / H3K4me3 peptide binding. Potency, µM (titrated, usually from 114 µM), inactives show top-dose activity change, negative = inhibition, actives largely listed as inhibitors. 390,000 tested, 4.4% active. AID 504339; also: % is scaled to controls: 0 for no effect and ±100 for the full control effect; nearly all actives have a fitted effect of over 50% in size
Starred values were filed as active, the others as inactive; u = inconclusive; x = not tested or not shown; [ ] = another dose, or the depositor's remark. Calls follow the shape of the dose curve; as a rule, active = well fitted curve in the direction sought with a large enough effect; inconclusive = small, poorly fitted or top-dose-only effect, or another doubt; inactive = no such curve, though single readings can be large; an effect the other way counts as inactive or inconclusive. Potency is read from the fitted curve at half-maximal effect.

SMILES	HP1b chromo inh	BAZ2B block	G9a block	GLS inhibitor	JMJD2A Tudor inh
O=C(OCC(=O)N1CCc2ccccc21)c1ccc[nH]c1=O	0.0%	-10.1%	-16.3%	-0.2%	14.1µM*
O=C(CSc1ccsc1[N+](=O)[O-])NCCc1ccc(Cl)cc1	20.5%	-6.8%	15.1%[59 µM]	-5.7%	-11.4%
O=C(CN1CCN(c2ccccn2)CC1)N1CC(O)CO1 (stereo not given)	51.3%	-6.9%	-6.5%[59 µM]	-12.8%	2.8%
O=c1[nH]n2c(=O)c3c([nH]c2c1N=Nc1cccc(C(F)(F)F)c1)CCCC3	-37.3%	-35.6%	-15.9%[59 µM]	23.2%	u
CC(C)(C)OC(=O)N1CCC(c2cc(=O)n3[nH]cc(C(=O)Nc4ccc(F)c(Cl)c4)c3n2)CC1	8.7%[57 µM]	-1.9%	-41.7%	u	-17.8%
CN1CCN(/N=C/c2ccc(N(C)c3ccccc3)cc2)CC1	-5.3%	35.5µM*	u	-15.0%	-32.1%
CCOC(=O)c1cnc(-n2[nH]c(C)cc2=O)[nH]c1=O	50.1µM*	1.78µM*	u	-2.9%	2.82µM*
CCc1ccc(N2CC(C(=O)OCc3nc4ccsc4c(=O)[nH]3)CC2=O)cc1 (stereo not given)	23.7%	5.4%	3.1%[12.7 µM]	17.8µM*	-12.8%
CCn1cc(C(=O)N[C@@H](CCSC)C(=O)NCCN2CCOCC2)c(=O)c2cc3c(cc21)OCO3	23.8%	-5.7%	-11.4%[0.0925 µM]	2.7%	-12.4%
O=C(CNC(=O)c1nc[nH]c1C(=O)N1CCNCC1)OCc1ccccc1	27.4%	50.1µM*	-37.9%[12.7 µM]	0.0%	50.1µM*
O=c1c(-c2nnc(SCc3ccc(Cl)c(Cl)c3)o2)cccn1Cc1ccccc1	103.8%	6.4%	225.6%[59 µM]	6.5%	18.1%
COc1cc(C(=O)OCC(=O)NCc2ccc(F)cc2)cc(NC(=O)c2cccs2)c1OC	19.8%	12.5%	-1.8%[59 µM]	-1.9%	-5.2%
O=C(Nc1ccccc1)N1CC2(CCN(C(=O)c3cc(C(F)(F)F)cc(C(F)(F)F)c3)CC2)C1	x	x	9.8%[12.7 µM]	x	x
COc1cc2sc(-c3ccc(S(C)(=O)=O)cc3)c(C#CCO)c2cc1OC	50.5%	x	x	1.6%	-19.3%
C#CCOCCOCCOCCNc1nc(N2CCN(C(=O)[C@H](CCCN=C(N)N)n3cc(C(N)[C@H](C)CC)nn3)CC2)nc(N2CCN(C(=O)[C@H](CCCN=C(N)N)n3cc(C(N)[C@@H](C)CC)nn3)CC2)n1 (stereo not given in full)	2.6%	x	x	-1.2%	79.4µM*
CC1CCC(C(C)C)C(OC(=O)CSc2nc(N)cc(=O)[nH]2)C1 (stereo not given)	28.3%	-36.9%	-15.4%	-4.3%	-9.2%
CC(=O)N1CCN(c2ccc(Nc3ncnc4c3oc3ccccc34)cc2)CC1	2.9%	u	u	47.1%	-27.1%
CC(=O)Nc1ccc(NC(C)=C(C#N)C#N)cc1	13.3%	-2.4%	29.2%[59 µM]	0.2%	-13.5%
O=C(COC(=O)c1n[nH]c(=O)c2ccccc12)NCc1ccccc1	33.6%	6.7%	u	1.9%	4.2%
CCOCC(=O)Nc1nc(-c2ccccc2)c(CC)s1	18.5%	-8.8%	35.5µM*	0.2%	30.2%
CCc1c(C)c(C#N)c2[nH]c3ccccc3n2c1=S	20µM*	35.5µM*	x	u	5.62µM*
CC(=O)N1CCc2cc(S(=O)(=O)NC(Cc3ccccc3)C(=O)NC3CCCCCC3)ccc21 (stereo not given)	25.7%	0.7%	u	0.0%	-15.3%
COc1ccc(C(C)=O)cc1COC(=O)CSCC(=O)Nc1ccc(C)cc1	26.2%	79.4µM*	1.4%[0.501 µM]	0.0%	-7.5%
O=C(N/N=C/c1ccc(O)cc1)c1cccc(N/N=C/c2ccc(O)cc2)c1	-20.4%	-24.3%	10µM*	23.7%	-14.0%[11.4 µM]
CCN(CC)S(=O)(=O)c1cccc(NC(=O)CNC2CCCCCC2)c1	1.6%	79.4µM*	35.5µM*	5.3%	50.1µM*
SMILES	HP1b chromo inh	BAZ2B block	G9a block	GLS inhibitor	JMJD2A Tudor inh
CCN(CC)S(=O)(=O)c1ccc(N2CCOCC2)c(NC(=S)NC(=O)c2ccco2)c1	u	-31.5%	28.2µM*	-21.2%	u
Cc1ccsc1C(=O)OCC(=O)NCCNC(=O)COC(=O)c1sccc1C	23.1%	-0.9%	u	-8.0%	-0.7%
CNc1cc(C)nc(N2CCOCC2)n1	27.6%	-2.0%	11.5%	-2.2%	-16.9%
CCOc1cc(C=O)cc(N=Nc2cccc([N+](=O)[O-])c2)c1O	u	25.1µM*	44.7µM*	10.6%	u
CCN1CCN(CCNC(=O)CCc2c(C)c3c(C)nn(-c4ccccc4)c3n(C)c2=O)CC1	24.2%	-2.2%	5.3%	-1.9%	-23.3%
Cc1ccc(C(O)c2ccc(-n3ccnc3)cc2)cc1 (stereo not given)	48.7%	-33.4%	-41.9%	-8.2%	-15.8%
Cc1cnc2c3c(cc(Cl)c2c1)-c1ccccc1S(=O)(=O)N3	-16.8%	x	x	x	20µM*
